From PubChem BioAssay
Pemphigus Ab inh = inhibitors of pemphigus antibody binding to DSG3, primary screen, biochemical, bead-based, flow cytometry, scFv-GFP; 310,000 tested, 0.48% active; Desmoglein-3 (Homo sapiens), P32926; binding (percent of control), % at 10 µM; DSG3-coupled beads, scFv-anti-DSG3-GFP binding; stronger effect = lower value;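 active means binding more than 3 SD below its plate's average and above zero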;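 further: hits lower antibody fragment binding to DSG3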
Target sequence (P32926 whole entry, looked up, the tested form may be a part): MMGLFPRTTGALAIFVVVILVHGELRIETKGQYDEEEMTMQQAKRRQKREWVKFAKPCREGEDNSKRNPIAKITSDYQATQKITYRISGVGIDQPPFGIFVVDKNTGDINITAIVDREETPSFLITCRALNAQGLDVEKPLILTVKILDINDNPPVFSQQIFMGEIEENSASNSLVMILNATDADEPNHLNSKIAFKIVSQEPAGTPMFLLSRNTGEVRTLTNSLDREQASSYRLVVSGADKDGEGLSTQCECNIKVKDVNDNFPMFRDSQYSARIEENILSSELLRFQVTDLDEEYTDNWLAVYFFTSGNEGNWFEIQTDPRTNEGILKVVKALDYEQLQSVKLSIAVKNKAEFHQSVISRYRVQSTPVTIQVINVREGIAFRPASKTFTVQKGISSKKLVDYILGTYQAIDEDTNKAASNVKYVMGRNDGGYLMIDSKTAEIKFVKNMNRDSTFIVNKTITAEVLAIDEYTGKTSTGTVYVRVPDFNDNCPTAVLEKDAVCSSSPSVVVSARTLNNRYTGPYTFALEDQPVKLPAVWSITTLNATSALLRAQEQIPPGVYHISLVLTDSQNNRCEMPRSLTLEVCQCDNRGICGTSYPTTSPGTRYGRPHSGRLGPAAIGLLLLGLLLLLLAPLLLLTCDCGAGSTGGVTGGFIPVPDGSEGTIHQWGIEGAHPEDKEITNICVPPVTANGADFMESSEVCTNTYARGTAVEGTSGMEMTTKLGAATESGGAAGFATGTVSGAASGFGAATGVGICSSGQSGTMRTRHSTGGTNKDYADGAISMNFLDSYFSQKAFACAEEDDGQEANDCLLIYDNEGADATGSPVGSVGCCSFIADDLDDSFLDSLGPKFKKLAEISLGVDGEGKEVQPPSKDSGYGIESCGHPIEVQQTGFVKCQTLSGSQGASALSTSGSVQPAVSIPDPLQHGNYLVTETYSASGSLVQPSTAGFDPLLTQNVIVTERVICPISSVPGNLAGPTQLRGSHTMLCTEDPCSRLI
rCAG binder = binders of r(CAG) RNA repeats, primary screen, biochemical, fluorescence; r(CAG) RNA repeat, TO-PRO-1 dye displacement fluorescence; inhibition, % at 3 µM; 370,000 tested, 1.3% active;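 active means inhibition above the plate cutoff, the mean of all test compounds on that plate plus 3 SD, cut at about 35% in these data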;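 further: 0% = DMSO alone and 100% = 100 µM mitoxantrone as full dye displacement; higher means more dye released from RNA so lower well fluorescence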
MsrA inh = bovine MsrA enzyme inhibitors, primary screen, biochemical, absorbance, HTS | Methionine sulfoxide reductase A (Bos taurus) | purified bovine MsrA, absorbance read-out | inhibition, % at 15.5 µM | 360,000 tested, 0.75% active | AID 651718, 2012; in the data active means inhibition above about 4.5%;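 further: 0% = vehicle wells with enzyme and 100% = reference inhibitor wells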
NadD inh = inhibitors of S. aureus NadD, primary screen, biochemical, colorimetric, uHTS. Nicotinate-nucleotide adenylyltransferase NadD (Staphylococcus aureus N315). purified NadD enzyme, colorimetric absorbance read-out. inhibition, % at 20 µM. 360,000 tested, 0.78% active; in the data active means inhibition above about 26%
DAGLB inh = DAGLB lipase inhibitors, primary screen, biochemical, fluorescence, HTS | Diacylglycerol lipase-beta (Homo sapiens), Q8NCG7 | HEK293T DAGLB membrane lysate, EnzChek fluorogenic substrate | inhibition, % at 5.17 µM | 340,000 tested, 0.059% active | AID 504411, 2011; in the data active means inhibition above about 34%;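 further: 0% = enzyme with vehicle and 100% = wells lacking enzyme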
MsrA act = bovine MsrA enzyme activators, primary screen, biochemical, absorbance, HTS; Methionine sulfoxide reductase A (Bos taurus); purified bovine MsrA, absorbance read-out; activation, % at 10.6 µM; 360,000 tested, 0.3% active; AID 602163, 2012; in the data active means activation above about 7.5%;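 further: 0% = vehicle and 100% = reference activator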
rCAG bind conf = small molecules binding CAG repeat RNA – biochemical, fluorescence, confirmation. 4,300 tested, 70% active. r(CAG) RNA repeat, TO-PRO-1 dye displacement fluorescence. AID 652065, 2013. inhibition, % at 3 µM. shares compounds with rCAG binder;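 active means inhibition above a per-plate cutoff, the mean inhibition of sample wells plus 3 SD, cut at about 35% in these data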;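 further: loss of TO-PRO-1 fluorescence as compound displaces dye from 1x1 AA loop RNA; 0% = DMSO only wells and 100% = 100 µM mitoxantrone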
DNA CAG counter = displacement of TO-PRO-1 from CAG DNA duplex, counter-screen for rCAG RNA repeat binder project, biochemical, fluorescence, TO-PRO-1 dye, d(CAG) DNA oligo; inhibition, % at 3 µM; shares compounds with rCAG binder; 4,300 tested, 94% active; d(CAG) DNA oligo TO-PRO-1 dye displacement;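 active means inhibition above its plate's cutoff, the mean test-well inhibition plus 3 SD, cut at about 4.8% in these data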;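 further: 0% = DNA dye mix with DMSO and 100% = 100 µM mitoxantrone; hits displace the dye from DNA and so lower well fluorescence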
* marks the source's active call; other numbers are inactive results. Most compounds without a hit are left out; they make up all but 3.2% or so of the library.

For Cc1ccc(S(=O)(=O)N2[C@@H](c3ccccc3F)C(C(=O)O)=CC[C@H]2c2ccc3c(c2)OCO3)cc1 the results were Pemphigus Ab inh 100.3, rCAG binder 46.5*, MsrA inh 0.5, NadD inh 2.2, DAGLB inh 2.1, MsrA act 3.5, rCAG bind conf 40.5* and DNA CAG counter 10.5*.
O=C(CSCc1ccccc1)NNC(=S)Nc1cccc(Cl)c1Cl was read as rCAG binder 57.9*, MsrA inh 0.0, NadD inh 10.7, DAGLB inh 9.4, MsrA act 2.2, rCAG bind conf 65.1* and DNA CAG counter 25.6*.
For CC(C)C[C@@H]1COc2cc(N3CC[C@H](O)C3)ccc2S(=O)(=O)N1 the results were rCAG binder -0.8, MsrA inh 2.1, NadD inh -6.4 and MsrA act -5.0.
`CC(/C=C1\SC(=S)N(CCC(=O)Nc2cccc(C(=O)O)c2)C1=O)=C\c1ccccc1` gave Pemphigus Ab inh 105.7, rCAG binder 37.0*, MsrA inh -1.9, NadD inh 18.9, DAGLB inh 9.1, MsrA act -4.9, rCAG bind conf 88.1* and DNA CAG counter 62.2*.
For CCCc1cc2c(OC(=O)CC)c(-c3ccc(C(=O)OCC)o3)c(=O)oc2cc1OC the results were Pemphigus Ab inh 95.8, rCAG binder 38.4*, MsrA inh 3.2, NadD inh 1.7, DAGLB inh 15.8, MsrA act -4.2, rCAG bind conf 32.9 and DNA CAG counter 6.8*.
O=C(CC1Sc2ccccc2NC1=O)NNc1ccc(Cl)cc1Cl (stereo unspecified) was read as Pemphigus Ab inh 116.9, rCAG binder 4.4, MsrA inh 0.8, NadD inh -2.8, DAGLB inh -2.5 and MsrA act -3.2.
Screening O=C1N=c2ccccc2=C1c1sc(Nc2ccc(O)cc2)nc1O returned Pemphigus Ab inh -14.9*, rCAG binder 40.8*, MsrA inh -0.3, NadD inh 32.8*, DAGLB inh -0.4, MsrA act -3.3, rCAG bind conf 25.9 and DNA CAG counter 17.8*.
O=C(O)COc1ccc(/C=C/C(=O)c2ccc(C3CCCCC3)cc2)cc1 was read as Pemphigus Ab inh 92.5, rCAG binder 48.2*, MsrA inh 1.5, NadD inh 10.3, DAGLB inh 12.2, MsrA act -3.9, rCAG bind conf 67.9* and DNA CAG counter 28.9*.
For CCCCSc1nc2c(cc1C#N)CCC2 the results were Pemphigus Ab inh 96.0, rCAG binder 0.6, MsrA inh -0.3, NadD inh -4.6, DAGLB inh -10.8 and MsrA act -2.1.
For CCOC(=O)[C@]12CCCCC/C=C\1N(Cc1ccc(OC)cc1)C(=O)[C@H]2CC(=O)N1CCN(C(=O)C2CC2)CC1 the results were rCAG binder 2.5.
`COc1ccc(NC(=O)C2Cc3c(-c4cccc(F)c4)ccnc3O2)cc1OC` (stereo unspecified) gave rCAG binder 0.9, MsrA inh 0.2, NadD inh 3.3 and MsrA act -7.4.
Cc1ccn2c(C(=O)N/N=C/c3ccc(Cl)cc3)c(C)nc2c1 was read as Pemphigus Ab inh 96.4, rCAG binder -1.2, MsrA inh 0.2, NadD inh -3.0, DAGLB inh -1.6 and MsrA act -3.8.
Screening CCCCCCCCN1C(=O)[C@H](CC(=O)N2CCCCC2)C[C@@]2(C(=O)OC)CCCCC=C12 returned rCAG binder 4.8, MsrA inh 0.5, NadD inh 3.1 and MsrA act -2.8.
`O=C(O)c1cccc2c1-c1ccc(Cl)cc1C2=O` gave Pemphigus Ab inh 94.8, rCAG binder 0.3, MsrA inh -0.2, NadD inh -0.8, DAGLB inh 1.1 and MsrA act -3.2.
Screening O=C(O)/C(=C\c1ccccc1Cl)c1ccc(S(=O)(=O)N2CCCCC2)s1 returned Pemphigus Ab inh 91.8, rCAG binder 50.7*, MsrA inh 1.0, NadD inh 7.5, DAGLB inh 7.3, MsrA act 0.1, rCAG bind conf 34.3 and DNA CAG counter 9.4*.
CC1(C)OC(=O)C(=Cc2ccc(-c3ccc(S(N)(=O)=O)cc3)o2)C(=O)O1 was read as Pemphigus Ab inh 97.7, rCAG binder 4.8, MsrA inh 2.8, NadD inh 4.2, DAGLB inh 4.3 and MsrA act -2.8.
For O=S(=O)(c1ccc2ccccc2c1)N1CCCCCC1 the results were Pemphigus Ab inh 95.3, rCAG binder -3.1, MsrA inh 1.4, NadD inh -5.2, DAGLB inh -10.7 and MsrA act -2.6.
CCCCOc1ccc(C(=O)Nc2ccc(S(=O)(=O)Nc3onc(C)c3C)cc2)cc1 was read as rCAG binder 77.2*, MsrA inh -1.4, NadD inh 5.5, DAGLB inh 10.4, MsrA act -4.0, rCAG bind conf 53.5* and DNA CAG counter 21.0*.
For O=C(NNc1c(Cl)cc(Cl)cc1Cl)c1cccc([N+](=O)[O-])c1 the results were Pemphigus Ab inh 121.1, rCAG binder 37.4*, MsrA inh -1.1, NadD inh -8.3, DAGLB inh 0.7, MsrA act -2.8, rCAG bind conf 5.8 and DNA CAG counter 2.9.
`COc1ccc(/C=C2/S/C(=N/S(=O)(=O)Cc3ccccc3)NC2=O)cc1OC` gave Pemphigus Ab inh 106.0, rCAG binder 52.8*, MsrA inh 2.4, NadD inh 1.3, DAGLB inh 4.4, MsrA act -9.6, rCAG bind conf 44.4* and DNA CAG counter 11.7*.
`CC(=O)N(CCN(C(C)=O)c1ccccc1)c1ccccc1` gave Pemphigus Ab inh 104.0, rCAG binder -2.9, MsrA inh 0.6, NadD inh 2.2, DAGLB inh 3.5 and MsrA act 1.6.
